Screens as filed in PubChem.
Only some compounds are listed: those with a hit (about 11% of all), similar ones and a draw of the others.
WT yeast gro inh – growth inhibition of WT yeast, mitochondrial fusion screen. mitochondrial fusion phenotypic screen, WT strain. inhibition, % at 10 µM. 2.1% of 190,000 active; in the data active means inhibition above about 58%; tested in S. cerevisiae
Autophagy mod – modulators of autophagy. MEF GFP-LC3 puncta imaging; test concentration mostly 10 µM. calls only at 10 µM (by protocol). 0.98% of 190,000 active. AID 463193;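 active means percentage of spot-positive cells more than 3 SD above its plate mean, without a fluorescence outlier flag or 80% toxicity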;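 further: spot-positive cell cutoff set from DMSO-treated cells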
Ins promoter up – MIN6 insulin promoter up-regulation; MIN6 insulin promoter-GFP reporter, high-content imaging; stronger effect = higher value; AID 1625; 0.3% of 190,000 active; z-score at 5 µM;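 active means z-score above 3 at 5 µM with at least 500 cells counted in the well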
INS promoter inh – TRM-6 insulin promoter activity inhibition | inhibition, % at 2 µM | 0.9% of 130,000 active | TRM-6 cells (human fetal islet line), insulin promoter-eGFP reporter, imaging; reporter expression induced with tamoxifen;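 active means inhibition above the mean plus 3 SD, with well images judged a real hit on visual review, cut at about 60% in these data, passing the limit was not always enough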
Lmaj promast – inhibitors of Leishmania major promastigote growth | Leishmania major promastigotes, resazurin fluorescence viability | inhibition, % at 10 µM | 9% of 200,000 active; in the data active means inhibition above about 50%;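 further: promastigotes grown with compound for 44 hours at 28 °C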
* = called active by the depositor; i = inactive; · = not tested or not shown; + = active, no number.

SMILES	WT yeast gro inh	Autophagy mod	Ins promoter up	INS promoter inh	Lmaj promast
O=C(Nc1nnc(-c2ccc(Cl)s2)o1)C1CC1	-5.1	i	·	67.6	60.8*
Cc1cccc2sc(NC(=O)C3CCCN(S(=O)(=O)c4cccc5nonc45)C3)nc12 (stereo not given)	13.6	+	6.61*	-9.1	-0.1
Cc1ccc2cccnc2c1NC(=S)NC(=O)c1ccccc1	-6.1	i	0.77	·	7.9
CCCS(=O)(=O)NCCc1csc(-c2ccc(OC)c(OC)c2)n1	·	·	-0.33	·	·
COc1cc2cc(C)c3nnc(SCC(=O)Nc4cc(C)on4)n3c2cc1OC	9.1	i	5.98*	·	15.9
CCCC[C@@H]1CNC(=S)N1CCC12CC3CC(CC(C3)C1)C2	64.6*	i	-2.08	·	9.2
COc1ccc(NC(=O)c2cncc(Br)c2)cc1S(=O)(=O)N1CCCCC1	15.8	i	-0.31	-17.9	73.0*
CCOC(=O)c1sc(NC(=O)C(CC)Sc2nnc3c4ccccc4n(C(C)C)c3n2)nc1C (stereo not given)	9.5	i	0	·	72.1*
CCOC(=O)C1=NN(c2cccc(C)c2)C2(S1)SC(C(C)=O)=C(C)N2c1ccccc1 (stereo not given)	77.2*	i	0.27	32.1	12.6
COc1cccc(-n2nc(C(N)=O)c(O)cc2=O)c1	1.4	i	0.6	61.5	-4.5
O=C1c2cnc3nc(SCc4ccc(Cl)cc4)nn3c2CC2c3ccccc3CCN12 (stereo not given)	10.2	i	-1	·	34.4
O=C(NCCNc1ccc([N+](=O)[O-])cc1C(F)(F)F)c1ccc(F)cc1	7.4	i	0	53.9	56.0*
O=C(CN1CCC(O)(c2cccc(F)c2)CC1)NCCc1c[nH]c2ccccc12	·	·	-0.85	·	·
CC1(C(=O)OCC(=O)Nc2cccc(S(=O)(=O)NC3=NCCCCC3)c2)CC1(Cl)Cl (stereo not given)	-12.5	i	-0.22	·	0.1
Cc1cc(/C=C2/SC(=S)N(c3cccc(C(F)(F)F)c3)C2=O)c(C)n1-c1cccnc1	·	i	·	-12.5	79.7*
CCCC[C@@H]1CNC(=S)N1CCc1cccc2ccccc12	74.7*	i	0.04	·	20.0
O=C(O)c1ccc(NCCc2ccc(Cl)cc2)c([N+](=O)[O-])c1	11.7	i	0.11	-25.0	-8.9
O=C(O)c1cn(Cc2ccccc2Cl)c2ccc(S(=O)(=O)N3CCOCC3)cc2c1=O	-46.9	i	-0.51	0.0	-8.8
O=C(NCc1ccccc1)NC1CCS(=O)(=O)C1 (stereo not given)	4.1	i	0.1	·	6.1
CCOC(=O)c1ccccc1-c1cn2cc(Cl)ccc2n1	8.8	i	-0.74	·	16.0
c1cncc(-c2nc(NCCCN3CCOCC3)c3c4c(sc3n2)CCC4)c1	1.6	+	-1	-36.4	67.9*
CC(C)COC(=O)NCC12C=CC(O1)C1C(=O)N(c3ccc(Cl)cc3)C(=O)C12 (stereo not given)	-5.9	i	0.05	-15.6	-8.9
COc1cc(/C=C2\SC(=Nc3ccccc3)N(Cc3ccco3)C2=O)ccc1OC(C)C(=O)O (stereo not given)	11.3	i	-0.01	20.0	-10.1
Cc1ccc(C2SCC(=O)N2Cc2cn3ccsc3n2)o1 (stereo not given)	-0.4	+	0.08	·	-8.3
O=S(=O)(CCN1CCN(C(c2ccccc2)c2ccccc2)CC1)C(F)(F)F	-2.0	i	-0.82	·	35.0
SMILES	WT yeast gro inh	Autophagy mod	Ins promoter up	INS promoter inh	Lmaj promast
COc1cc2c(cc1OC)C(C1C(=O)CCCC1=O)N(C(=O)CCl)CC2 (stereo not given)	-8.9	i	0.05	0.0	29.0
Cc1cc(C)n(C(=O)COc2ccccc2[N+](=O)[O-])n1	·	·	0.42	·	·
Cc1ccccc1Cn1c(=O)n(CC2CCC(C(=O)NCCc3ccccc3)CC2)c(=O)c2ccccc21 (stereo not given)	-0.8	i	-0.21	0.0	11.3
CCOC(=O)c1cc(C)n(CCCN2CCOCC2)c1C	-0.8	i	-0.17	-86.2	90.3*
OCCC1CN(CC#Cc2ccccc2)CCN1C1CCCC1 (stereo not given)	-1.4	i	0.61	·	23.2
CCc1nc(N=C(N)N)nc2ccccc12	11.5	i	-1.79	33.3	8.0
Cc1noc(C)c1C(=O)OCC(=O)NCCC1=CCCCC1	1.1	i	-0.27	·	-5.5
C=CCNC(=O)c1onc(CSc2cccc(OC)c2)c1C(=O)O	9.2	i	-0.55	-13.5	-2.9
O=C(c1ccc2c(c1)OCO2)N(Cc1cccs1)C1(C(=O)NC2CCCCC2)CCCCC1	62.1*	i	-1.24	-57.1	31.3
Cc1ccc(Cn2ccc(NC(=O)c3cc(-c4ccc(Cl)cc4)on3)n2)cc1	-18.4	i	0.07	·	57.5*
O=C(NCC1CCCN(C(=O)CN2CCCCC2)C1)c1ccccc1Cl (stereo not given)	·	·	-0.02	·	·
Cc1ccc(CSc2nnc(-c3ccccc3N)c(=O)[nH]2)cc1	63.2*	i	0.06	8.6	-6.6
COc1ccc(NC(=O)Cc2coc3cc(C)ccc23)cc1S(=O)(=O)N1CCOCC1	-0.7	i	-1.48	·	-5.7
O=C(NC1CCCCC1)N1CCSC1=Nc1ccccc1	59.9*	i	-0.71	·	18.9
COc1ccc(N2CCN(C(=O)Nc3ccccc3C)CC2)cc1	7.5	i	-0.28	10.5	-4.5
COc1cc(/C=N/N(C)c2ccccc2)cc(Cl)c1O	59.4*	i	-0.31	29.2	-0.9
COC(=O)C1=C(C)NC2=C(C(=O)CCC2)C1c1cn(Cc2ccc(Cl)cc2Cl)nc1-c1ccccc1 (stereo not given)	-8.5	i	0.14	·	56.8*
CCN1CCCC1CNC(=O)C1CCN(Cc2nc(-c3cccc(Br)c3)oc2C)CC1 (stereo not given)	-4.0	i	-0.96	·	98.7*
CC(C)=C1SC(N2CCN(c3cccc(Cl)c3)CC2)=NC1=O	5.7	i	0.7	-3.7	67.5*
Cn1c(N/N=C/c2cc3ccccc3nc2Cl)nc2ccccc21	69.2*	i	·	36.4	10.8
CCC(C)(C)NC(=O)CCCSc1nc2ccccc2s1	8.9	i	0.8	·	3.7
CC1(C)CC(=O)C(CCC(=O)c2ccccc2)C(C)(C)N1 (stereo not given)	9.7	i	0.83	34.6	90.0*
CC1=CC2=NC(=O)/C(=C\c3cccn3CCOc3cccc(C)c3)C(=N)N2O1	38.2	i	-0.56	-26.7	12.8
Cc1ccc2cc(C(c3nnnn3C3CCCC3)N(Cc3cccnc3)Cc3ccco3)c(=O)[nH]c2c1 (stereo not given)	-4.5	i	-0.45	·	24.6
Cc1cc(Cl)ccc1OCC(=O)Nc1nc(-c2cccs2)cs1	59.9*	i	-1.39	13.5	5.3
Oc1ccccc1/C=N/Nc1ccnc(SCc2ccccc2)n1	7.4	i	0.01	-18.8	96.2*
O=C(c1ccccc1)N1N=C(c2ccccc2)CC1c1ccccc1O (stereo not given)	67.2*	i	-0.55	7.1	39.5
